Screening results deposited in PubChem by National Center for Advancing Translational Sciences (NCATS).
GLP1R ag – agonists of human GLP-1 receptor. P43220. 380,000 compounds, 0.007% hits. Potency, µM (highest dose often 45.6 µM), hits mostly activators. AID 624172. HEK293 GLP-1R CRE-luciferase, luminescence, 4-6 h; cells express a hypersensitive GLP-1R form
Target sequence (P43220 whole entry, looked up): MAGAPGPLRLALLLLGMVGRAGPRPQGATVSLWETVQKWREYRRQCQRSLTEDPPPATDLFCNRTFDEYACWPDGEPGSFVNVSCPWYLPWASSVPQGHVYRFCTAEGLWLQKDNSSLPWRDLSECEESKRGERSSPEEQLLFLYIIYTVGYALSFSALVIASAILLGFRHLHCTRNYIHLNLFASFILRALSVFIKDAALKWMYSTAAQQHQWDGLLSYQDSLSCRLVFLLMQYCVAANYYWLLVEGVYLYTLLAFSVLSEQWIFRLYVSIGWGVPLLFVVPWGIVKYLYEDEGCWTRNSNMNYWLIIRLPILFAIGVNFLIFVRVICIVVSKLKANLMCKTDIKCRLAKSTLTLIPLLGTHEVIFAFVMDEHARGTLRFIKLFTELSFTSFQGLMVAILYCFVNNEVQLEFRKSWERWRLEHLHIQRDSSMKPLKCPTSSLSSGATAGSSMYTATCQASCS
DRD3 antagonist – blocks the human D3 dopamine receptor | P35462 | D3R cells, DiscoveRx beta-arrestin luminescence, antagonist mode; active compounds read low | max response, negative = inhibition, % | 360,000 compounds, 2.5% hits | AID 652054; in the data active means max response below about -50%; inconclusive means no clear call, values can overlap the other calls
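Cells expressing the human receptor were seeded at 1500 cells/well, incubated overnight at 37 degrees C in 5% CO2, then exposed to library compounds with dopamine controls for 90 minutes at 37 degrees C before luminescent detection.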
GLP1R inv ag – GLP-1 receptor (human) inverse agonism | 410,000 compounds, 1.6% hits | HEK293 GLP-1R CRE-luciferase, luminescence, 24 h; GLP-1R form is constitutively active | Potency, µM (series often up to 38.3 µM), usual class: inhibitors | P43220; further: nearly all actives have a fitted effect of over 55% in size
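Seeding at 200 cells/uL, 12 h culture, 24 hr compound treatment, then luciferase reagent and a luminescence read; cells are HEK293 stably expressing a constitutively active GLP-1R plus cAMP-responsive luciferase.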
DRD3 agonist – activates the human D3 dopamine receptor | P35462 | D3R DiscoveRx beta-arrestin cells, luminescence, 90 min | max activation, % | 410,000 compounds, 0.58% hits | AID 652048; in the data active means max activation above about 30%
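Agonist mode: compounds and dopamine controls were applied to plated cells for 90 min at 37 degrees C after an overnight attachment at 1500 cells/well. Luminescent read-out followed 30 - 60 minutes at room temperature with DiscoveRx detection reagent.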
Of the large screens only hits and unclear results are named; the others gave an inactive call; ! = not active in a repeat. Most compounds without a hit are left out; they make up all but 4.3% or so of the library. Unless noted, the call rests on the fitted dose curve; in most records, active means well fitted curve in the direction sought with a large enough effect; inconclusive means small, poorly fitted or top-dose-only effect, or another doubt; inactive means no such curve, though single readings can be large; an effect the other way counts as inactive or inconclusive.

O=C(Cc1ccc(Br)cc1)N1CCN(Cc2ccccc2)CC1	GLP1R inv ag inconclusive
Cc1cc(C)cc(-n2c(C)cc(/C=C3\C(=O)NC(=O)N(C)C3=O)c2C)c1	DRD3 antagonist -65
C=CCn1c(O)c(N=Nc2c(C)n(C)n(-c3ccccc3)c2=O)c(=O)[nH]c1=S	DRD3 antagonist -57
O=C(CF)NC(Nc1cccc2cccnc12)C(Cl)(Cl)Cl (stereo not drawn)	GLP1R inv ag 10µM
Oc1c(Br)cc(Br)cc1CN1CCN(Cc2ccccc2)CC1	DRD3 antagonist inconclusive, GLP1R inv ag 10µM
C[C@H]1[C@@H]2Cc3ccc(O)cc3[C@]1(C)CCN2CCc1ccccc1	none (no result: DRD3 antagonist, GLP1R inv ag, DRD3 agonist)
C=CC[C@]1(O)CCC2C3CCC4=CCCCC4C3CCC21C (stereo partly drawn)	none (no result: DRD3 antagonist, GLP1R inv ag, DRD3 agonist)
Cc1ccccc1NC(=S)NC(NC(=O)CF)C(Cl)(Cl)Cl (stereo not drawn)	none
O=C(COc1ccccc1)N1CCN(CC2CC=CCC2)CC1 (stereo not drawn)	DRD3 antagonist -57, GLP1R inv ag inconclusive
CCOC(=O)C(O)(c1ccc(NC(=S)NC(=O)c2ccc(Cl)cc2Cl)c(C)c1)C(F)(F)F (stereo not drawn)	GLP1R inv ag 4µM
CCN1CCN(Cc2cc(Br)cc(OC)c2O)CC1	DRD3 antagonist -53
[S]=[Sb](=[S])[S][Sb](=[S])=[S]	none (no result: GLP1R ag, DRD3 antagonist, GLP1R inv ag)
Clc1ccc2[nH]c3c(c2c1)CCNC3	DRD3 antagonist -70, GLP1R inv ag inconclusive
COc1cccc(CN2CCN(C(=O)COc3ccc4ccccc4c3)CC2)c1	GLP1R inv ag 11µM
O=C(c1cccc2ccccc12)C1CCCN(Cc2ccon2)C1 (stereo not drawn)	DRD3 antagonist -68, GLP1R inv ag inconclusive
COc1ccc(CN2CCN(Cc3ccccc3)CC2)c(OC)c1	DRD3 antagonist -113
O=C(CCCOc1ccc(Cl)cc1Cl)Nc1cc(S(=O)(=O)N2CCOCC2)ccc1N1CCOCC1	GLP1R inv ag inconclusive
CCOc1ccc(-c2cc(C)[n+](CCc3ccc(OC)c(OC)c3)c(-c3ccc(OCC)cc3)c2)cc1	GLP1R inv ag 6.3µM
CC[C@H]1CN(C)C[C@@]2(C(=O)OC)Cc3c([nH]c4ccccc34)C(=O)C[C@@H]12	none
CC(=O)Nc1cccc(-c2csc(C(O)c3cccc(Cl)c3)n2)c1 (stereo not drawn)	GLP1R inv ag inconclusive
CC(N)Cc1c[nH]c2ccc(Cl)cc12 (stereo not drawn)	none
COC(=O)C1=C(c2ccc(S(C)(=O)=O)cc2)C[C@@H]2CC[C@H]1N2C(=O)N1CCC(O)CC1	DRD3 agonist 33
O=c1nc(/C=C/c2ccc(Cl)cc2Cl)cc(C(F)(F)F)[nH]1	GLP1R inv ag 4µM
CN1C(=O)C(=Cc2ccccc2OCc2ccccc2Cl)C(=O)N(C)C1=O	GLP1R inv ag 10µM
CC1C2Cc3ccc(O)cc3[C@]1(C)CCN2CCc1ccccc1 (stereo partly drawn)	DRD3 antagonist -93
CC1=C(/C=C/c2ccccc2)CCN(C)C1	DRD3 antagonist -63
CNC[C@H](O)c1ccc(O)cc1	none (no result: DRD3 antagonist, GLP1R inv ag, DRD3 agonist)
COc1ccccc1CNc1nc(NCc2ccccc2SC)c2sccc2n1	GLP1R inv ag inconclusive
Cc1c(N=Nc2c(O)[nH]c(=S)[nH]c2=O)c(=O)n(-c2ccccc2)n1C	DRD3 antagonist -66
CCOC(=O)/C=C(C)/C=C/C[C@@H](C)CCCC(C)C	none (no result: GLP1R ag, DRD3 antagonist, GLP1R inv ag)
CC(C)(C)NC[C@H](O)c1ccc(O)cc1Cl	GLP1R ag inconclusive (no result: DRD3 antagonist, GLP1R inv ag)
C[C@@H]1O[C@@H](O[C@@H]2C=C3CC[C@@H]4C(CC[C@]5(C)[C@@H](c6ccc(=O)oc6)CC[C@]45O)[C@@]3(C)CC2)[C@H](O)[C@H](O)[C@H]1O (stereo partly drawn)	DRD3 agonist 36
C[C@]12CC[C@H]3[C@@H](CCC4=C(Cl)C(=O)CC[C@@]43C)[C@@H]1CC[C@@H]2O	none (no result: GLP1R ag, DRD3 antagonist, GLP1R inv ag)
COc1cc(OC)c(OC)cc1CN1CCN(C(=O)COc2ccc3ccccc3c2)CC1	GLP1R inv ag inconclusive
Cc1cc(Cl)ccc1C(=O)C1CCCN(Cc2ccon2)C1 (stereo not drawn)	GLP1R inv ag inconclusive
O=C(c1cccc2ccccc12)C1CCCN(C2CCC2)C1 (stereo not drawn)	DRD3 antagonist -51, GLP1R inv ag inconclusive
COc1cccc(C(=O)C2CCCN(Cc3ccc(F)cc3)C2)c1 (stereo not drawn)	DRD3 antagonist -56, GLP1R inv ag inconclusive
COc1c(C)cc(C(=O)C2CCCN(Cc3cccc(C)n3)C2)cc1C (stereo not drawn)	GLP1R inv ag 8.9µM
CNCC(O)c1ccc(OC(=O)C(C)(C)C)c(OC(=O)C(C)(C)C)c1 (stereo not drawn)	GLP1R ag inconclusive, DRD3 agonist 40!
O=C(NCCc1ccccc1)c1ccc2nccnc2c1	GLP1R inv ag 5µM
CC(=O)/C=C/c1ccccc1	none
O=C(c1cccc(C(F)(F)F)c1)C1CCCN(Cc2ccccc2O)C1 (stereo not drawn)	none
COc1cc(NC(=O)c2cccc3c(-c4cccnc4)coc23)cc(OC)c1OC	GLP1R inv ag inconclusive
CCC(=O)OC1(Cc2ccc(CC)cc2)CC(C)N(C)CC1C (stereo not drawn)	DRD3 antagonist -56, GLP1R inv ag inconclusive
O=C(NCCc1ccccc1)c1ccc(CSc2nc3cccnc3n2Cc2ccc(F)cc2)cc1	GLP1R inv ag inconclusive (no result: GLP1R ag, DRD3 antagonist)
COc1c(C)cc(C(=O)C2CCCN(Cc3cccc(O)c3)C2)cc1C (stereo not drawn)	DRD3 antagonist -60, GLP1R inv ag inconclusive
CCc1ccc(CNC(=O)c2ccc3c(c2)N=C(C)c2cc(C)ccc2S3)cc1	GLP1R inv ag inconclusive (no result: DRD3 antagonist)
CN(C)CCc1c[nH]c2cccc(O)c12	none (no result: DRD3 antagonist, GLP1R inv ag)
NC(Cc1ccc(Oc2cc(I)c(O)c(I)c2)c(I)c1)C(=O)O (stereo not drawn)	none (no result: DRD3 antagonist, GLP1R inv ag, DRD3 agonist)
CC[C@H]1CN(C)CCc2c([nH]c3ccccc23)C(=O)C[C@@H]1/C(=C\OC)C(=O)OC	DRD3 antagonist -51
COc1ccccc1CN1CCN(C(=O)COc2ccccc2)CC1	DRD3 antagonist -81
ClC1=CCC2CN(CCN3CCCCC3)CC2C1 (stereo not drawn)	DRD3 antagonist -52
COc1ccc(CN2CCN(C(=O)Cc3ccccc3)CC2)c(OC)c1	none
CC(C)(C)c1ccc(O)c(CN2CCN(c3ccccc3)CC2)c1	DRD3 antagonist -71
CC12CCC(=O)CC1CCC1C2CCC2(C)C1CCC2(C)O (stereo not drawn)	none (no result: DRD3 antagonist, GLP1R inv ag, DRD3 agonist)
Cc1ccc(Cl)cc1N1CCN(C(=O)C2CCCN(S(=O)(=O)c3ccc(Br)s3)C2)CC1 (stereo not drawn)	GLP1R inv ag inconclusive (no result: GLP1R ag, DRD3 antagonist)
OC1CCC(Nc2ccn3nc(-c4cccc(OCc5ccccc5)c4)cc3n2)CC1 (stereo not drawn)	GLP1R inv ag inconclusive
CCOc1ccc(-c2nc(CSCC(=O)NCCc3ccc(OCC)c(OCC)c3)c(C)o2)cc1	GLP1R inv ag inconclusive (no result: GLP1R ag, DRD3 antagonist)
CCN(CC)c1nc2ccccc2nc1C(=O)Nc1cccc(C(C)=O)c1	GLP1R inv ag inconclusive (no result: GLP1R ag, DRD3 antagonist)
